Reference: paper PMC4336329 (PLoS ONE, 2015)
Hit rate of the full screen: of about 310,000 compounds, about 14,000 (4.5%) showed an effect of 50% or more. Effects have a minus sign here. The list comes from a sample in which strong results are over-represented; it also holds similar structures and randomly drawn compounds.

Each compound was assayed against human ether-à-go-go-related gene (hERG) potassium channel (human, UniProt Q12809) (assay: primary screen, population patch clamp on CHO cells stably expressing hERG; higher = less effect of the substance).
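Also: peak tail current of the secondary pulse compared with the same well before compound.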

Sequence of human ether-à-go-go-related gene (hERG) potassium channel (Q12809 whole entry, looked up): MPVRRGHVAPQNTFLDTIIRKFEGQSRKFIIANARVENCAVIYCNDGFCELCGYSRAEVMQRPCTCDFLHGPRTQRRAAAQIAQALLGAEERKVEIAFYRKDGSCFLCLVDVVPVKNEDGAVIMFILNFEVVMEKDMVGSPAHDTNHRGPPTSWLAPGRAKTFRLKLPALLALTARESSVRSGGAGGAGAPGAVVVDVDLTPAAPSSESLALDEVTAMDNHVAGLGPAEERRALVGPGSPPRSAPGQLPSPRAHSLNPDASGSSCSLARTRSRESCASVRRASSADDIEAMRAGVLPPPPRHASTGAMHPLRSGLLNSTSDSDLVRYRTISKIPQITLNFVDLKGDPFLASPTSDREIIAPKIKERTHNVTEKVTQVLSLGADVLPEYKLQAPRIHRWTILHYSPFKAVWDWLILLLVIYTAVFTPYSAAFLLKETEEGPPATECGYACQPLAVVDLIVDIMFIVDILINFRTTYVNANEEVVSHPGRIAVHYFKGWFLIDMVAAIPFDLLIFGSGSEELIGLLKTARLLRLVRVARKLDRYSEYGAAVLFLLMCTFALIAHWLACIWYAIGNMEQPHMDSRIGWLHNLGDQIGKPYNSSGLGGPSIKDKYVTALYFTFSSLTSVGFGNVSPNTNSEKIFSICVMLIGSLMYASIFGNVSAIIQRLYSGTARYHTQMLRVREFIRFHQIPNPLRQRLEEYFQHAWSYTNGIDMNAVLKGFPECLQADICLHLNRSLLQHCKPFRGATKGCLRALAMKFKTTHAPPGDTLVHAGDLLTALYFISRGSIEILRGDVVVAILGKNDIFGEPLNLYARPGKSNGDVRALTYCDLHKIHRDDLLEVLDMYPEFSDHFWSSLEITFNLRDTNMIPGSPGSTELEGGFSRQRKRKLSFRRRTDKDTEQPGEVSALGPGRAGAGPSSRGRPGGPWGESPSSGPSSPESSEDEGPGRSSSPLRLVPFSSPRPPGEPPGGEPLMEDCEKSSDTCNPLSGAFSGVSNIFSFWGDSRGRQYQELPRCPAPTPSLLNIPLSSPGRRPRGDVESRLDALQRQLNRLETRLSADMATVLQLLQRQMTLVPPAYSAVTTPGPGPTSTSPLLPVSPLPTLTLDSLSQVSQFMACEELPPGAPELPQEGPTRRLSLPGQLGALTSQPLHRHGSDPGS

| SMILES | hERG current change (%, negative = inhibition) at 10uM [%] |
| --- | --- |
| O=C(N[C@H]1CCC(=O)N([C@H](CSc2ccccc2)Cc2ccccc2)CC1)OCc1ccccc1 | -37.6 |
| O=C(c1ccco1)N1CCN(c2ncnc3scc(-c4ccc(F)cc4)c23)CC1 | -70.2 |
| O=C(Nc1ccc(Cl)cc1)C1CCCN1C(=O)NCc1ccccc1 (stereo not shown) | 10.2 |
| COc1ccccc1-n1cnc2cc(NCc3ccco3)ccc21 | -20.7 |
| CCN(CC(=O)Nc1c(C(=O)OC)[nH]c2ccccc12)c1ccc2c(c1)OCO2 | -17.4 |
| O=C(CN(CC1CCCO1)C(=O)CNS(=O)(=O)c1ccccc1)NCc1ccc(F)cc1 (stereo not shown) | 11.9 |
| COc1cc(CN2CCC(CO)(CCOc3ccccc3)CC2)cc(OC)c1OC | -38.3 |
| CCOc1ccc2[nH]c(C)c(CN3CCCCC3)c(=O)c2c1 | -13.1 |
| CC(NC(=O)c1ccco1)c1ccc(-n2ccnc2)cc1 (stereo not shown) | -37 |
| CN1C(=O)C(=Cc2coc3ccccc3c2=O)C(=O)N(C)C1=O | 2.32 |
| CC1(OC(=O)CCc2ccccc2)C(=O)C=C2C=C3CCCN3C=C2C1=O (stereo not shown) | -1.36 |
| O=C(Nc1ccc2c(c1)OCO2)c1cc(-c2ccncc2)nc2ccccc12 | -3.22 |
| COC(=O)c1sccc1NC(=O)c1csc2c1CCCC2 | -10.9 |
| CC1=C(C)C(OCCBr)N(c2cc(O)c(Cl)cc2F)C1=O (stereo not shown) | 4.66 |
| COc1cccc2c1OCC(CN1CCN(CCC(C)C)C(CCO)C1)=C2 (stereo not shown) | -3.37 |
| O=C(c1ccc(Cl)cc1)N1CCN(c2ccc([N+](=O)[O-])c(NCc3cccnc3)c2)CC1 | -50.1 |
| Cc1ccc2nc(-c3ccccc3)cc(C(=O)N(C)CC(=O)Nc3ccccc3Br)c2c1 | -11 |
| O=C(Nc1nc2ccc(SC(F)F)cc2s1)c1ccc(NS(=O)(=O)c2ccc(F)c(F)c2)cc1 | -8.03 |
| CCOC(=O)C1CCN(c2c(N3CCN(Cc4ccccc4)CC3)c(=O)c2=O)CC1 | -73.4 |
| COC(=O)CN1C(C)=Nc2ccc(C)cc2C1c1ccccc1 (stereo not shown) | -43.1 |
| O=c1c(Cl)c(N2CCN(S(=O)(=O)c3ccc(F)cc3)CC2)cnn1-c1cccc(Cl)c1 | -29.4 |
| CN1CCC(=NOc2ccc([N+](=O)[O-])cc2)CC1 | -74.8 |

| SMILES | hERG current change (%, negative = inhibition) at 10uM [%] |
| --- | --- |
| CN1CCN(c2ccc3c(c2)S(=O)(=O)c2ccccc2C3=O)CC1 | -23.4 |
| O=C(c1ccc(Cl)cc1)C1CCCN(Cc2cnn(-c3ccccc3)c2)C1 (stereo not shown) | -74.6 |
| CCOC(=O)c1cc2c(s1)-c1c(C)cccc1OC2 | 7.36 |
| O=Cc1cn(-c2ccccc2)nc1-c1ccc2c(c1)OCCO2 | -0.855 |
| OCCC1CN(CCCc2ccccc2)CCN1CCc1ccccc1 (stereo not shown) | -77.2 |
| O=S(=O)(N1CCCCC1)N1CCN(c2cc(Cl)ccc2Cl)CC1 | 15.2 |
| Cc1cc(C)n(-c2ccc(C(=O)N3CCN(S(=O)(=O)c4ccc(Cl)cc4)CC3)cc2)n1 | -25.8 |
| CCCN1C2CCCC1CC(NC(=O)c1ccc(F)cc1)C2 (stereo not shown) | -55.3 |
| CC(C)(C)C(=O)N1N=C(c2ccc(NS(C)(=O)=O)cc2)CC1c1cccs1 (stereo not shown) | -18.6 |
| CCOC(=O)C1CCCN(S(=O)(=O)c2cn(C)c(=O)n(C)c2=O)C1 (stereo not shown) | 12.8 |
| Cc1ccccc1-n1nnnc1SCC(=O)NCC1(N2CCOCC2)CCCCC1 | -24.9 |
| COc1ccc(-c2noc(=O)n2Cc2ccc(C#N)cc2)cc1 | -70.1 |
| CCCCc1nnc(NC(=O)CSCc2cc(=O)n3cc(C)sc3n2)s1 | 5.31 |
| CCOc1ccc(NC(=O)CSc2nnc(CCNC(=O)c3ccc(OC)cc3)n2CC)cc1 | -26.7 |
| C=CCc1c(C)nc(C)nc1N/N=C/c1ccccc1 | -19.2 |
| O=C(NCCS(=O)c1ccc(Cl)cc1)c1cccc(Cl)c1 (stereo not shown) | -12.2 |
| CCCc1nc(SCC(=O)NCc2ccco2)c2c(=O)n(C)c(=O)n(C)c2n1 | 0.943 |
| CN(NC(=O)c1ccccc1Cl)c1ncc(C(F)(F)F)cc1Cl | -1.95 |
| Cc1nc(-c2ccccc2)nn1-c1ccc([N+](=O)[O-])cc1 | -26.2 |
| CCC1C(c2ccccc2)NC(c2ccccc2)CC1(O)c1ccc(F)cc1.Cl (stereo not shown) | 11.4 |
| CCCN(CC1CC1)C(=O)COC(=O)c1oc2c(F)cccc2c1C | -52.8 |
